Data on 83 molecules can be found in ChEMBL document CHEMBL4888484, “Replenishing the malaria drug discovery pipeline: Screening and hit evaluation of the MMV Hit Generation Library 1 (HGL1) against asexual blood stage Plasmodium falciparum ,using a nano luciferase reporter read-out” (2022).

The campaign covered roughly 150,000 compounds. About 540 (0.36%) showed an effect of 50% or more. Only a selection was taken, and strong results are over-represented in it overall.

The test relates to Plasmodium falciparum. Put plainly: Primary screen in NF54 nanoGlo assay, in single point, at 2uM, 72h; a lower Z score goes with more inhibition. The test is classed as functional, Erythrocyte. The conditions noted are these: timepoint 72 hour.
Turning to `c1cc2c(cc1CCN1CCCC1)CCO2`, the “% Inhibition” value is recorded as -12% and the Z score worked out at 1.27.
For `CCc1cccc(N(C(=O)c2ccc(NC(C)=O)cc2)C2(C(=O)NCc3ccccc3)CCN(C(C)=O)CC2)c1`, the “% Inhibition” value worked out at 0% and the Z score was found to be 0.
Turning to `CC(C)c1ncc(C(=O)N[C@H]2CN3CCC2CC3)cn1`, the “% Inhibition” value is listed as 2% and the Z score is -0.19.
On to `CN(C)C1(CNc2ccc(C#N)c(Cl)c2)CCOCC1`, for which the “% Inhibition” value came out at -5% and the Z score is listed as 0.53.
With `O=C(COc1ccccc1)N1CCCCC[C@@H]1CN1CCCC1`, the “% Inhibition” value is 1% and the Z score was -0.2.
`COCCn1ccc(C(=O)N[C@H]2CCc3nc(C(C)C)nn3C2)n1`: the “% Inhibition” value was 71% and the Z score is recorded as -11.17.
For the molecule `CCC(=O)Nc1ccc(C)c(NC(=O)C2(c3ccccc3)CCN(C)CC2)c1`, the “% Inhibition” value came out at -9% and the Z score is given as 1.09.
For `CN(C)c1ccnc(N2C[C@@H](c3ccc4c(c3)OCO4)[C@@H]3[C@H]2C2CCN3CC2)n1`, the “% Inhibition” value is -7% and the Z score is 0.91.
As for `CN1CCC2CCN(C(=O)Nc3nccs3)C2C1` (stereo unspecified), the “% Inhibition” value came to -8% and the Z score is 0.77.
Take `CN1CC[C@@]2(CCCN(c3ccncc3F)C2)C1`: the “% Inhibition” value is recorded as -8% and the Z score is listed as 0.76.
For `CCC(CC)c1cc([C@H]2CN3CC[C@H]2C[C@@H]3CO)nc(-c2ccncc2)n1`, in that order: 25% and -2.22.
`CCC(CC)c1cc([C@H]2CN3CC[C@H]2C[C@@H]3CNS(=O)(=O)Cc2ccccc2)nc(-c2ccncc2)n1`: the “% Inhibition” value is 75% and the Z score is reported as -9.43.
For `Cc1cc(Cl)cc2c(N3CC[C@@]4(O)CCNC[C@H]4C3)ccnc12`, in that order: 3% and -0.52.
With `Cc1ccc(C)n1[C@@H](Cc1cnc[nH]1)C(=O)O`, the “% Inhibition” value was -1% and the Z score turned out to be 0.15.
For `CCCS(=O)(=O)NC[C@H]1C[C@@H]2CCN1C[C@@H]2c1cc(C(CC)CC)nc(-c2ccncc2)n1`, in that order: 35% and -3.34.
For `CC(C)CCC(=O)N1CCC2CCN(C)CC21` (stereo unspecified), in that order: -3% and 0.4.
For `CCOc1ccc(NC(=O)CN2CC=C(c3cnn(C)c3)CC2)cc1`, the “% Inhibition” value is reported as -9% and the Z score is reported as 0.93.
As for `O=C(NCc1ccccc1)N1Cc2ccccc2-n2cccc2[C@H]1c1ccccc1`, the “% Inhibition” value was -9% and the Z score was 1.11.
For the molecule `Cc1sc2ncnc(N3CCN4CCC[C@H]4C3)c2c1C`, the “% Inhibition” value is -5% and the Z score is listed as 0.64.
With `Cc1oncc1C(=O)N1C[C@H](c2cc(F)cc(F)c2)[C@@H]2[C@H]1C1CCN2CC1`, the “% Inhibition” value is reported as -4% and the Z score was 0.74.
In the case of `O=C(c1ccccc1)c1cc(Cl)ccc1NC(=O)C1CCN(C(=O)c2ccco2)CC1`, the “% Inhibition” value is 1% and the Z score was determined as -0.14.
Consider `CN(Cc1ccccc1)C[C@H]1C[N@@]2CC[C@H]1C[C@@H]2CNC(=O)c1ccccc1`, for which the “% Inhibition” value is reported as 11% and the Z score is -1.99.
As to `CCOc1ccccc1NC(=O)CN1CC=C(c2cnn(C)c2)CC1`, the “% Inhibition” value was determined as -1% and the Z score is listed as 0.1.
In the case of `CN1CC[C@]2(CCN(c3ccnc4ccsc34)C2)C1`, the “% Inhibition” value came out at 98% and the Z score is listed as -10.65.
As to `C[C@@H](Cc1ccc(F)cc1)NCC(C)(C)C(N)=O`, the “% Inhibition” value came to -4% and the Z score is on record as 0.56.
For the molecule `COCCn1ccc(C(=O)NC(C)(C)c2ccc(F)cc2Cl)n1`, the “% Inhibition” value came to 4% and the Z score is listed as -0.52.
`N#Cc1ccc(N[C@H]2CCN(C3CCOCC3)C2=O)cc1C(F)(F)F`: the “% Inhibition” value is given as 1% and the Z score is recorded as -0.05.
As to `O=S(=O)(NC12CCCC1CNC2)c1onc(C2CC2)c1Cl` (stereo unspecified), the “% Inhibition” value is on record as 94% and the Z score is -8.97.
Regarding `CCCc1cncnc1N1C[C@H]2CC[C@@H](C1)N(CCC)C2`, the “% Inhibition” value is listed as 7% and the Z score worked out at -1.29.
Turning to `c1ccc2c(c1)C[C@H](Cc1ccc3c(c1)CNCC3)CO2`, the “% Inhibition” value came to 3% and the Z score is -0.36.
`COCCN1C[C@@H]2CC[C@H]1CN(C(=O)c1cc(C(C)C)on1)C2`: the “% Inhibition” value came out at 4% and the Z score is -0.35.
In the case of `COc1ccc(NC(=O)CN2CC=C(c3cnn(C)c3)CC2)cc1Cl`, the “% Inhibition” value is -9% and the Z score stood at 1.67.
Consider `C[C@@H](Cc1ccccc1F)NCC1(CO)CCCC1`, for which the “% Inhibition” value is given as -3% and the Z score was 0.57.
As to `CC(C)n1ccc(C(=O)NC2CC(C(=O)O)c3ccccc32)n1` (stereo unspecified), the “% Inhibition” value is reported as -1% and the Z score is 0.16.
In the case of `COc1ccc2c(c1)OC[C@@]1(C(=O)O)CN(CCC(F)(F)F)C[C@@H]21`, the “% Inhibition” value is listed as 3% and the Z score is on record as -0.33.
On to `CCOc1ccccc1NC(=O)c1ccc2oc(=O)n(Cc3ccc(F)cc3)c2c1`, for which the “% Inhibition” value is given as 2% and the Z score turned out to be -0.31.
`Cc1nc[nH]c1CN1C[C@H]2CC[C@@H](C1)N(C(=O)Cc1ccncc1)C2`: the “% Inhibition” value is -5% and the Z score was 0.88.
`C=CCN(C)C[C@H]1CN2CC[C@H]1C[C@@H]2CNC(=O)Nc1ccc(OC(F)(F)F)cc1`: the “% Inhibition” value was 57% and the Z score was -4.08.
Take `Cc1cnc(N2C[C@H]3CN(C)C[C@H]3C2)c(Br)c1`: the “% Inhibition” value amounted to -1% and the Z score is listed as 0.19.
For `c1ccc2c(CN3CCCCCC3)c[nH]c2c1`, the “% Inhibition” value was found to be 5% and the Z score is given as -0.53.
For `CCc1cc(CN[C@@H](C)Cc2ccc(F)cc2)on1`, in that order: -5% and 0.53.
For the molecule `CC(Cc1ccccc1Br)NC(C)c1cccnc1` (stereo unspecified), the “% Inhibition” value was determined as 2% and the Z score is -0.27.
For `Cc1cc(C)n2ncc(CN3C[C@@H]4CC[C@H](C3)C(=O)N4)c2n1`, in that order: -11% and 1.38.
As for `Clc1cccc2c(N3CC[C@]4(CCNC4)C3)ccnc12`, the “% Inhibition” value is 23% and the Z score turned out to be -3.12.
For `C=CCCC(CN1C[C@H]2CC=CC[C@H]2C1)Oc1ncccn1` (stereo partly specified), in that order: -8% and 1.33.
For `CCCCOc1ncccc1CNC(=O)C1CN2CCCC2CO1` (stereo unspecified), in that order: -1% and 0.09.
On to `Cc1ccc2c(c1)CCCN2C(=O)CN1CC=C(c2cnn(C)c2)CC1`, for which the “% Inhibition” value amounted to 55% and the Z score is on record as -3.45.
For `C#CCN(C)C[C@H]1C[N@@]2CC[C@H]1C[C@@H]2CNC(=O)c1ccccc1`, in that order: 33% and -3.75.
`CN1CCC[C@@]2(CCN(c3ccncc3C3CC3)C2)C1`: the “% Inhibition” value is reported as 0% and the Z score was found to be 0.05.
For `C=CCCC(CN1C[C@H]2CC=CC[C@H]2C1)Oc1ncc(F)cn1` (stereo partly specified), in that order: 75% and -13.95.
For `Fc1cc(CNCC(F)F)ccc1Cl`, in that order: -7% and 0.98.
As to `O=C(c1cc(F)cc(F)c1)N1CCC2(CC1)N(c1ccccc1)C(=O)CS2(=O)=O`, the “% Inhibition” value is -15% and the Z score is 2.33.
For the molecule `Cc1ncsc1CN1C[C@@H]2CC[C@H]1CN(Cc1c(C)noc1C)C2`, the “% Inhibition” value is -5% and the Z score is reported as 0.89.
For `O=c1ccc(-c2cncnc2)c2n1C[C@H]1C[C@@H]2CN(S(=O)(=O)c2ccccc2)C1`, in that order: -11% and 1.78.
With `C=CCCC(CN1C[C@H]2CC=CC[C@H]2C1)Oc1ccnc(C)n1` (stereo partly specified), the “% Inhibition” value is on record as 3% and the Z score is given as -0.6.
As to `CN(C)c1ccc(CN2CCN(CCO)[C@@H]3CS(=O)(=O)C[C@@H]32)cn1`, the “% Inhibition” value is listed as -3% and the Z score turned out to be 0.58.
For `Cc1nc(CN2C[C@@H](CO)[C@H](c3ccc(Cl)cc3)C2)co1`, in that order: 4% and -0.83.
On to `Cc1cc(C(=O)NC2CC2)nn1[C@@H](C)C1CC1`, for which the “% Inhibition” value is listed as -5% and the Z score turned out to be 0.91.
As to `Fc1cnc(N2C[C@@H](c3ccccc3)[C@@H]3[C@H]2C2CCN3CC2)nc1`, the “% Inhibition” value amounted to -13% and the Z score was 2.17.
For `CCCS(=O)(=O)Nc1ccc(=O)n2c1[C@@H]1C[C@@H](CN(C(=O)Nc3ccc(F)cc3)C1)C2`, in that order: 27% and -3.06.
In the case of `COc1ccc(-c2csc(-n3cc(C4=CCN(CCO)CC4)cn3)n2)cc1`, the “% Inhibition” value stood at 50% and the Z score is on record as -5.49.
For `CC(C)(N)Cc1ccc(C(F)(F)F)cc1`, in that order: 1% and -0.09.
For `O=C(CNc1ccc(Cl)c(F)c1)N1CCC2(CC1)OCCO2`, in that order: 28% and -3.19.
Regarding `CC(C)(C)OC(=O)N1[C@@H]2CC[C@H]1[C@@H]1C[C@]1(C(=O)O)C2`, the “% Inhibition” value was -10% and the Z score is reported as 1.06.
For the molecule `Cn1nc(C(=O)N2CCC3(CC2)OCCO3)c2ccccc2c1=O`, the “% Inhibition” value is recorded as -14% and the Z score is on record as 2.25.
For the molecule `CC(NC[C@H](C)O)C(C)(C)c1ccc(F)cc1` (stereo partly specified), the “% Inhibition” value was -3% and the Z score is on record as 0.44.
Regarding `O=C(Cc1c[nH]c2ccccc12)N1CCN(Cc2nnn3c2CO[C@H](c2cccc(F)c2)C3)CC1`, the “% Inhibition” value is -6% and the Z score is listed as 0.79.
On to `Cc1ccc(CNc2ncnc3[nH]ncc23)c(-n2cc(Cl)cn2)n1`, for which the “% Inhibition” value came out at 12% and the Z score was -2.28.
Regarding `c1cc(N2CC[C@@]3(CCCNC3)C2)c2sccc2n1`, the “% Inhibition” value was 98% and the Z score is -16.03.
In the case of `COc1cccc(CNC(=O)N2CC[C@@H]3CCN(C)C[C@@H]32)n1`, the “% Inhibition” value turned out to be 88% and the Z score is 0.42.
As for `CC1CCCC2CCCN(Cc3nc4c(cnn4C)c(=O)[nH]3)C12` (stereo unspecified), the “% Inhibition” value is given as -8% and the Z score is 0.94.
As for `CN(C(=O)CCC(F)(F)F)C1CC2CCC(C1)N2` (stereo unspecified), the “% Inhibition” value is recorded as -19% and the Z score is given as 1.62.
As for `COCCn1cc(C(=O)N[C@H]2C[C@@](CO)(c3ccccc3)C2)nn1`, the “% Inhibition” value is reported as 1% and the Z score was determined as -0.11.
Regarding `O=C(c1ccccc1)c1cc(Cl)ccc1NC(=O)[C@H]1CC(=O)N(c2ccc(F)cc2)C1`, the “% Inhibition” value is on record as 56% and the Z score is on record as -9.01.
Take `Cc1ccc(CN2CCN(C(=O)Cc3cccnc3)[C@H]3CS(=O)(=O)C[C@H]32)o1`: the “% Inhibition” value was 5% and the Z score is on record as -0.92.
For `Cc1cc(C(=O)NC2CC(C)n3ccnc32)nn1C(C)C` (stereo unspecified), in that order: 62% and -7.62.
Take `CN1CCN2c3cccc(Cl)c3CC3(C(=O)NC(=O)N(c4ccc(F)cc4)C3=O)C2C1` (stereo unspecified): the “% Inhibition” value is reported as 4% and the Z score stood at -0.49.
For `CC(=O)N(C1CCN(Cc2ccccc2)CC1)C1(C(=O)Nc2ccc3[nH]ccc3c2)CCN(C)CC1`, in that order: 92% and -11.04.
For `O=C(c1ccncc1F)N1C[C@H]2CC[C@@H](C1)N(CC1CC1)C2`, the “% Inhibition” value is reported as 2% and the Z score is -0.29.
For `CN1CCN(CC(=O)N2CCC3(CC2)OCCO3)c2ccc(Cl)cc21`, in that order: -13% and 2.46.
For the molecule `O=C(Cc1ccc(O)c(F)c1)N1C[C@H]2c3ccccc3OC[C@@]2(C(=O)O)C1`, the “% Inhibition” value is given as -2% and the Z score is given as 0.24.
In the case of `C[C@]1(c2ccccc2Cl)NC(=O)N(CC(=O)Nc2ccc(Cl)cc2C(=O)c2ccccc2)C1=O`, the “% Inhibition” value stood at -1% and the Z score was 0.1.
On to `c1cc2c(c(-c3cnccn3)c1)CCNC2`, for which the “% Inhibition” value came to -4% and the Z score was 0.84.
